Compound activity (PubChem BioAssay)
CR mimetic SO: caloric restriction mimetics inhibiting age-related superoxide in yeast; 330,000 tested, 0.18% active; AID 2690; S. cerevisiae aged cells, superoxide DHE fluorescence; stronger effect = lower value; superoxide response (% of plate mean), % at 10 µM;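 active = superoxide response under a set limit, about three screen SD below normal, cut at about 65% in these data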;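 also: yeast aged for seven days with compound at 30 °C before DHE staining; 100% = average MFI of all compound-treated wells on the plate with controls excluded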
dFosB act: mouse delta FosB homodimer activation. purified delta FosB, TAMRA-CDK5 oligo fluorescence polarization; percent of positive-control signal above neutral wells. activation, % at 25 µM. 340,000 tested, 0.99% active;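 active = mean activation above about 17%, with every replicate also reaching it, limit read from the data, passing the limit was not always enough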
Target sequence (P13346 whole entry, looked up): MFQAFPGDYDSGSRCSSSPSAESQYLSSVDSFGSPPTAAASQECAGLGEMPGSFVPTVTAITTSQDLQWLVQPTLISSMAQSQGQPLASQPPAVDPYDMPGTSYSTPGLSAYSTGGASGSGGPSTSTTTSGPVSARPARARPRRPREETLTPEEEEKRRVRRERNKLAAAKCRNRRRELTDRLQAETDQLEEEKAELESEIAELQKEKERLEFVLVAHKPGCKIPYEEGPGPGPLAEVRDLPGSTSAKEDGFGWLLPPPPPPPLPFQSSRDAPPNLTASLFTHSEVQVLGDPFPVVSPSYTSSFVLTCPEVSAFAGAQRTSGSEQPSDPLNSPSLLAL
UBC13 inh: human UBC13 polyubiquitination inhibition. P61088. UBC13 polyubiquitin chain formation, TR-FRET. inhibition, % at 20 µM. 330,000 tested, 0.47% active. AID 485273; in the data active = inhibition above about 45%, passing the limit was not always enough
Target sequence (P61088 whole entry, looked up): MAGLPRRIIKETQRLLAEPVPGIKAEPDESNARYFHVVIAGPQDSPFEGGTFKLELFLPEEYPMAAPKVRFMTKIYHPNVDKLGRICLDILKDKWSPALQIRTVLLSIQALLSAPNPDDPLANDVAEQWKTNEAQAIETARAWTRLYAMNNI
NALP1 yeast inh: NALP1 inhibition. 280,000 tested, 0.61% active. inhibition, % at 10 µM. S. cerevisiae NALP1/ASC/caspase-1 growth, X-gal OD620, 72 h; in the data active = inhibition mostly above about 24%, no sharp cut-off; inactive = mostly below about 32%
GRIN3A LBD mod: modulates the human NR3A ligand-binding domain | NR3A LBD differential scanning fluorimetry, Tm shift; 0% = protein alone, 100% = glycine-bound protein | Tm shift relative to glycine control, % at 25 µM | 340,000 tested, 2.5% active | AID 1259313;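 active = melting temperature shift of at least 10% of the positive control shift, at one fixed dose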
Superoxide pick: confirmation of caloric restriction mimetics inhibiting yeast age-related superoxide; shares compounds with CR mimetic SO; S. cerevisiae aging, superoxide DHE fluorescence; stronger effect = lower value; superoxide response (% of plate), % at 10 µM; 850 tested, 1% active; AID 434994;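 active = superoxide signal below 65% of the plate average of sample wells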;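 also: cells aged with compound for 7 days at 30 degrees C before staining; 100% equals mean DHE fluorescence of all compound wells on the plate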
DHE counter: compound alters DHE oxidation or fluorescence in yeast. S. cerevisiae BY4741, flow cytometry; stronger effect = lower value. fluorescence response, % at 10 µM. shares compounds with CR mimetic SO. 850 tested, under 10 active;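 active = fluorescence response below 15%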;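 also: percent of the mean fluorescence averaged over all compound wells on the plate; lower means stronger quenching of DHE signal or ROS scavenging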
Numbers without * were called inactive; . = no result shown. Shown are actives, neighbours in structure and some others; about 4.3% of the full set was active somewhere.

SMILES	CR mimetic SO	dFosB act	UBC13 inh	NALP1 yeast inh	GRIN3A LBD mod	Superoxide pick	DHE counter
CCCC[C@@H]1CNC(=O)C(=O)N1CCc1cc(C(F)(F)F)cc(C(F)(F)F)c1	88	-20	-2	.	3	.	.
O=C(NNC(=O)c1ccc(Cl)cc1Cl)c1ccc2ccccc2c1	.	-4	.	.	0	.	.
CCCN1C(=O)/C(=C/c2ccc(N3CCOCC3)cc2)NC1=S	93	-3	-108	-2	-29	.	.
O=C(NN1C(=O)NC2(CCCCC2)C1=O)c1cccs1	88	-4	7	.	1	.	.
Cc1ccc(C)c(NS(=O)(=O)c2ccccc2C)c1	103	3	2	7	0	91	93
Cc1ccc(NC(=O)CN2CCN(c3ccccn3)CC2)c(Cl)c1	82	-1	-9	10	-2	114	130
O=C(O)CCn1c(CO)nc2ccccc21	95	6	-1	2	-1	.	.
O=C(OCc1c(F)cccc1Cl)c1cnc2ccccc2n1	54*	7	-2	17	1	101	88
COc1ccc(C(=O)N2CCN(c3cccc(Cl)c3)CC2)cc1	101	0	1	8	1	98	108
C#CCSc1nnc(-c2ccc(C)cc2)o1	96	-8	-3	9	1	81	93
COc1ccc(S(=O)(=O)NC(N)=NCCc2ccc(OC)c(OC)c2)cc1C	64*	-2	-1	12	-2	100	90
COc1ccc(-c2nnc(NC(=O)c3ccc(S(=O)(=O)N(C)CC4CCCO4)cc3)o2)c(OC)c1 (configuration not stated)	100	-6	-14	-6	-3	94	97
CCn1c2ccccc2c2cc(NC(C)=O)ccc21	111	4	3	-4	2	107	105
Cc1ccc(Cl)cc1NS(=O)(=O)c1cn(C)nc1C	61*	-2	-1	6	5	102	97
O=C(CN1CCN(c2ccccn2)CC1)Nc1ccc2ccccc2c1	95	-6	4	6	-1	.	.
CCOC(=O)c1c(C)oc2c(CC(=O)c3ccccc3)c(Cl)c(O)c(O)c12	86	-2	.	21	-11	.	.
COc1ccc(C2Nc3ccccc3C(=O)N2c2ccc(F)cc2)cc1CSc1ccccn1 (configuration not stated)	93	3	8	14	-4	.	.
CC(=O)NN1CCc2cc3ccc(C)cc3nc21	91	4	5	1	1	.	.
O=C(CN1CCN(c2ccccn2)CC1)Nc1ccc(OC(F)(F)F)cc1	109	-3	1	10	-3	94	111
COc1ccc(OC)c(Nc2nc(-c3cccs3)cs2)c1	86	-4	-1	37	2	.	.
Cc1nc2c(C)cccc2cc1C(=O)N/N=C/c1ccc(C(=O)O)cc1	97	-3	-6	-4	0	.	.
Cc1noc(NS(=O)(=O)c2ccc(N/C=C/C(=O)c3ccc4c(c3)OCO4)cc2)c1C	65*	9	-4	0	-5	103	123
C=CCNC(=O)C1CC(=O)N(c2ccc(OCC(=O)Nc3ccc(CC)cc3)cc2)C1 (configuration not stated)	58*	-24	0	2	1	112	111
COc1ccc2nc3ccccc3nc2c1NC(=O)c1ccccc1Cl	53*	3	-18	16	-1	80	93
COc1cccc(CN2CCNC(=O)C2CC(=O)N(Cc2cnn(C)c2)C(C)C)c1 (configuration not stated)	105	-10	6	1	0	.	.
SMILES	CR mimetic SO	dFosB act	UBC13 inh	NALP1 yeast inh	GRIN3A LBD mod	Superoxide pick	DHE counter
CSCCC(NC(=O)C1CCC(C)CC1)C(=O)NCCN1CCOCC1 (configuration not stated)	58*	2	-18	9	1	98	97
CC(/C=N/NC(=O)c1nnn(-c2nonc2N)c1C)=C\c1ccccc1	91	3	0	-1	7	.	.
CCc1ccc2oc(C(=O)N3CCN(c4ccc(OC)cc4)CC3)cc(=O)c2c1	117	-6	3	6	-2	.	.
Cc1ccc(Nc2cc(Cl)nc(N)n2)c([N+](=O)[O-])c1	.	4	.	.	-14	.	.
Cc1ccc(C)c(S(=O)(=O)Nc2ccc(O)cc2)c1	92	-2	5	6	4	108	111
CCn1c(SCC(=O)NCC(=O)Nc2ccc(F)cc2)nnc1-c1cccs1	104	-5	2	12	0	.	.
C=CCOn1c(=O)c(-c2cccs2)[n+]([O-])c2ccccc21	62*	-5	-8	-4	1	92	110
COc1ccc(CC(=O)Nc2nc(-c3cccnc3)cs2)cc1	63*	0	-12	24	-2	98	108
Cc1ccc(-c2nnc(Nc3ccc(O)cc3)c3ccccc23)cc1S(=O)(=O)NCCO	106	-3	-7	6	2	124	116
CCc1sc(C(=O)Nc2ccc3nc(C)sc3c2)cc1C	100	-23	10	.	-4	.	.
COc1c(C)cc(S(=O)(=O)N2CCCC2)c(C)c1C	109	-3	18	-2	2	97	95
COc1ccc(CCNC(=O)CCNS(=O)(=O)c2cccc(Cl)c2)cc1OC	59*	4	0	-5	2	92	112
CCOc1cc(S(=O)(=O)N2CCCC2)c(C)cc1C	99	-3	6	17	0	104	104
CCOC(=O)N1CCN(CC(=O)Nc2sc(CC)cc2C(=O)c2ccc(OC)cc2)CC1	58*	-11	3	15	-1	106	101
Cc1ccc(-c2nnc(Nc3ccc(CC(N)=O)cc3)c3ccccc23)cc1S(N)(=O)=O	84	-1	0	25	-1	99	97
Cc1ccc(NC(=O)CCC(=O)c2ccc(F)cc2)cc1Cl	103	-4	-4	-1	-2	.	.
O=C(Cc1ccc(Cl)cc1)N1CCC2(CC1)NCCc1[nH]cnc12	64*	-4	2	-13	1	99	93
O=C(Cc1ccc(-n2c(=S)[nH]c3ccccc3c2=O)cc1)N1CCN(c2ccccc2)CC1	65*	-1	26	1	1	96	93
Cc1cccc(NC(=O)Cn2cc(C=O)c3ccccc32)c1	110	-3	7	28	0	.	.
Cc1cc2c(=O)n(C)c(SCC(=O)Nc3ccc(F)cc3)nc2s1	.	-2	.	.	0	.	.
O=C(c1ccc2c(c1)OCO2)N1CCC2(CC1)Oc1ccc(F)cc1C(=O)C21CC(c2ccccc2)=NO1 (configuration not stated)	105	3	-14	7	-2	.	.
CCN(CC)S(=O)(=O)c1cc(NC(=O)CN2CCN(c3ccccn3)CC2)ccc1C	100	-5	2	13	0	97	100
OCCN(CC#CCn1c2ccccc2c2ccccc21)CCO	106	-4	4	.	0	87	105
